Laboratory results reported in the supplement of paper PMC7595190.

What was measured:
[1] = test system: CMK; assay: CellTox Green cytotoxicity fluorescence relative to DMSO vehicle (fold of vehicle RFU); higher = more cell death (loss of membrane integrity), active = 2 or more
Outline: (§1)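 Values are cytotoxicity, read as fluorescence from loss of membrane integrity and expressed as fold of the DMSO vehicle. MV4-11, CMK and Kasumi-1 cells at 4.0 × 10^4 per well received CellTox Green reagent at seeding and single Selleckchem apoptosis library compounds at final 0.01, 0.1 and 1 µM (vehicle 0.1% DMSO). Plates were incubated at 37 °C, 5% CO2 and read at 24, 48 and 72 h.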

[2] = test system: Kasumi-1; assay: as above
Outline: as §1

Structure (SMILES) | CellTox Green cytotoxicity fluorescence ([1]; 0.01 µM, 24 h) | CellTox Green cytotoxicity fluorescence ([1]; 0.01 µM, 48 h) | CellTox Green cytotoxicity fluorescence ([1]; 0.01 µM, 72 h) | CellTox Green cytotoxicity fluorescence ([1]; 0.1 µM, 24 h) | CellTox Green cytotoxicity fluorescence ([1]; 0.1 µM, 48 h) | CellTox Green cytotoxicity fluorescence ([1]; 0.1 µM, 72 h) | CellTox Green cytotoxicity fluorescence ([1]; 1 µM, 24 h) | CellTox Green cytotoxicity fluorescence ([1]; 1 µM, 48 h) | CellTox Green cytotoxicity fluorescence ([1]; 1 µM, 72 h) | CellTox Green cytotoxicity fluorescence ([2]; 0.01 µM, 24 h) | CellTox Green cytotoxicity fluorescence ([2]; 0.01 µM, 48 h) | CellTox Green cytotoxicity fluorescence ([2]; 0.01 µM, 72 h) | CellTox Green cytotoxicity fluorescence ([2]; 0.1 µM, 24 h) | CellTox Green cytotoxicity fluorescence ([2]; 0.1 µM, 48 h) | CellTox Green cytotoxicity fluorescence ([2]; 0.1 µM, 72 h) | CellTox Green cytotoxicity fluorescence ([2]; 1 µM, 24 h) | CellTox Green cytotoxicity fluorescence ([2]; 1 µM, 48 h) | CellTox Green cytotoxicity fluorescence ([2]; 1 µM, 72 h)
COc1cc([C@@H]2c3cc4c(cc3[C@H](O)[C@H]3COC(=O)[C@@H]23)OCO4)cc(OC)c1OC [Picropodophyllin] | 0.955 (inactive) | 0.958 (inactive) | 0.973 (inactive) | 1.06 (inactive) | 1.23 (inactive) | 1.08 (inactive) | 1.34 (inactive) | 2.12 (active) | 1.58 (inactive) | 0.945 (inactive) | 0.978 (inactive) | 0.997 (inactive) | 0.993 (inactive) | 0.999 (inactive) | 1.06 (inactive) | 1.16 (inactive) | 1.35 (inactive) | 1.48 (inactive)
O=C(O)C(=O)c1cn(Cc2ccccc2)c2ccc(-c3ccc(OC(F)(F)F)cc3)cc12 [Tiplaxtinin] | 1.02 (inactive) | 1.01 (inactive) | 1 (inactive) | 1.01 (inactive) | 1.02 (inactive) | 0.987 (inactive) | 0.968 (inactive) | 0.972 (inactive) | 0.943 (inactive) | 1.02 (inactive) | 1.01 (inactive) | 1.03 (inactive) | 1.02 (inactive) | 1.02 (inactive) | 1.03 (inactive) | 0.968 (inactive) | 0.983 (inactive) | 0.973 (inactive)
O=c1[nH]c2ccccc2n1C1CCN(Cc2ccc(-c3[nH]c4cc5ncnc5cc4nc3-c3ccccc3)cc2)CC1 | 1.02 (inactive) | 0.991 (inactive) | 0.913 (inactive) | 0.983 (inactive) | 0.97 (inactive) | 0.906 (inactive) | 0.966 (inactive) | 0.967 (inactive) | 0.949 (inactive) | 0.972 (inactive) | 0.961 (inactive) | 0.96 (inactive) | 0.969 (inactive) | 0.99 (inactive) | 0.958 (inactive) | 1.08 (inactive) | 1.29 (inactive) | 1.35 (inactive)
Cn1c(COP(=O)(NCCBr)NCCBr)cnc1[N+](=O)[O-] | 0.974 (inactive) | 0.98 (inactive) | 0.991 (inactive) | 0.972 (inactive) | 0.996 (inactive) | 1.07 (inactive) | 0.975 (inactive) | 1.24 (inactive) | 1.89 (inactive) | 1.03 (inactive) | 0.968 (inactive) | 0.958 (inactive) | 0.962 (inactive) | 0.956 (inactive) | 0.952 (inactive) | 0.977 (inactive) | 0.974 (inactive) | 0.977 (inactive)
CC1=C(O)C(=O)C=C2C1=CC=C1[C@@]2(C)CC[C@@]2(C)[C@@H]3C[C@](C)(C(=O)O)CC[C@]3(C)CC[C@]12C [Celastrol] | 0.959 (inactive) | 0.961 (inactive) | 0.98 (inactive) | 0.946 (inactive) | 0.94 (inactive) | 0.932 (inactive) | 2.38 (active) | 3.09 (active) | 2.25 (active) | 0.916 (inactive) | 0.923 (inactive) | 0.903 (inactive) | 0.954 (inactive) | 0.962 (inactive) | 0.952 (inactive) | 1.23 (inactive) | 1.43 (inactive) | 1.47 (inactive)
Cc1cc2c(C(C)C)c(O)c(O)c(C=O)c2c(O)c1-c1c(C)cc2c(C(C)C)c(O)c(O)c(C=O)c2c1O | 0.986 (inactive) | 0.967 (inactive) | 0.952 (inactive) | 0.998 (inactive) | 0.982 (inactive) | 0.961 (inactive) | 0.986 (inactive) | 0.979 (inactive) | 0.85 (inactive) | 0.96 (inactive) | 0.957 (inactive) | 0.955 (inactive) | 0.99 (inactive) | 0.973 (inactive) | 0.975 (inactive) | 0.98 (inactive) | 0.966 (inactive) | 0.978 (inactive)
COc1ccc2c(c1)/C(=C/c1cnc[nH]1)C(=O)N2 | 0.911 (inactive) | 0.923 (inactive) | 1.04 (inactive) | 0.922 (inactive) | 0.924 (inactive) | 1.05 (inactive) | 0.934 (inactive) | 0.914 (inactive) | 0.881 (inactive) | 0.934 (inactive) | 0.941 (inactive) | 0.971 (inactive) | 0.976 (inactive) | 0.981 (inactive) | 0.966 (inactive) | 0.881 (inactive) | 0.948 (inactive) | 0.963 (inactive)
CN[C@@H]1C[C@H]2O[C@@](C)([C@@H]1OC)n1c3ccccc3c3c4c(c5c6ccccc6n2c5c31)C(=O)NC4 [Staurosporine] | 0.96 (inactive) | 0.998 (inactive) | 1.07 (inactive) | 1.01 (inactive) | 1.29 (inactive) | 1.4 (inactive) | 1.1 (inactive) | 1.45 (inactive) | 1.29 (inactive) | 0.984 (inactive) | 1.18 (inactive) | 1.24 (inactive) | 1.08 (inactive) | 1.54 (inactive) | 1.74 (inactive) | 1.67 (inactive) | 2.08 (active) | 2.12 (active)
CC[C@H](C)[C@@H]([C@@H](CC(=O)N1CCC[C@H]1[C@H](OC)[C@@H](C)C(=O)N[C@H](C)[C@@H](O)c1ccccc1)OC)N(C)C(=O)[C@@H](NC(=O)[C@@H](NC)C(C)C)C(C)C [Monomethyl auristatin E] | 1.24 (inactive) | 1.82 (inactive) | 1.43 (inactive) | 1.52 (inactive) | 2.24 (active) | 1.56 (inactive) | 1.97 (inactive) | 2.64 (active) | 1.78 (inactive) | 1.06 (inactive) | 1.27 (inactive) | 1.44 (inactive) | 1.17 (inactive) | 1.42 (inactive) | 1.53 (inactive) | 1.31 (inactive) | 1.56 (inactive) | 1.62 (inactive)
COc1cc(C)[nH]c(=O)c1CNC(=O)c1c(C)n([C@H](C)C2CCOCC2)c2ccccc12 | 0.942 (inactive) | 0.948 (inactive) | 0.965 (inactive) | 0.936 (inactive) | 0.944 (inactive) | 0.919 (inactive) | 0.949 (inactive) | 0.973 (inactive) | 0.965 (inactive) | 0.935 (inactive) | 0.952 (inactive) | 0.966 (inactive) | 0.97 (inactive) | 0.948 (inactive) | 0.954 (inactive) | 1.03 (inactive) | 0.982 (inactive) | 0.976 (inactive)
